According to PubChem BioAssay (NCATS):
Inconclusive results are not listed. Where a call stands in place of a potency, no number is given. Active and inactive are the calls of the source. Calls follow the shape of the dose curve; as a rule, active = well fitted cell-killing curve with a large enough effect; inconclusive = small, poorly fitted or top-dose-only effect, or effect the other way; inactive = flat fitted curve, though single readings scatter. Starred links: 1 amine or outer side, 2 acyl side, 3 side chain; linkers in the order of their positions; H or OH if unused. Positions of bridges follow the written chain, without caps; N, C: chain ends. Non-standard residues stand in square brackets, D forms with d. Residues, ends and D or L forms follow the SMILES beside them. Chains are numbered I, II in the order given. *: point of attachment. Actinocin(9to1) = Cc1c2oc3c(C)ccc(C(=O)[*:1])c3nc-2c(C(=O)[*:2])c(N)c1=O; NMeV = CN[CH](C(=O)O)C(C)C; Nva = CCC[C@H](N)C(=O)O; Cbz = O=C(OCc1ccccc1)*; Sar = CNCC(=O)O

assay: qHTS of pediatric cancer cell lines to identify multiple opportunities for drug repurposing: Confirmatory screen for control Hh wild type fibroblast cells (AID 1347121); details: viability qHTS; series mostly up to 45.9 µM; also: nearly all actives have a fitted effect of over 70% in size
From the text: Drug repurposing or repositioning has been offered as a strategy for drug development in oncology programs. This approach has special potential for childhood cancers and other rare or orphan diseases, where the expected return on new drug development has been a disincentive to pharmaceuticals.
In this project we exploit the poly-pharmacology of drugs to discover new indications via phenotypic screening of a panel of 19 well-characterized cell lines derived from solid tumors seen in children and adolescents. The goal is to identify approved drugs with previously unrecognized anticancer properties that has the potential to reveal new mechanisms and biological processes involved in carcinogenesis or drug resistance. We employed a titration-based paradigm (quantitative high-throughput screening or qHTS), where all compounds were tested at multiple concentrations for their effect on cell viability. Concentration-response curves (CRCs) were derived directly from the primary screen, and both potency and efficacy values were used to identify compounds with robust bioactivity profiles. We screened the NIH Chemical Genomics Center (NCGC) Pharmaceutical Collection (NPC) and Mechanism Interrogation Plate (MIPE) small molecule collections of approved and investigational compounds against these cell lines; and measured metabolically active cells after 48 hours of compound treatment as a proxy for cell viability.
Assay Submitter: Nathalia J. Martinez, National Center for Advancing Translational Sciences, National Institutes of Health, Rockville, MD, USA; email: natalia.martinez@nih.gov
[1] Shen, M et al. Quantitative high-throughput phenotypic screening of pediatric cancer cell lines identifies multiple opportunities for drug repurposing. Oncotarget 2017 Dec 19;9(4):4758-4772. PMID 29435139.
The cells were obtained from University of North Carolina (UNC), Pediatric Preclinical Testing Program (PPT), and Coriell Institute (CI).
qHTS cell viability assay:
Cells were assayed in growth media at a density of 500-1,000 cells/well. Five microliters of cells were dispensed into 1,536-well, white, solid-bottom, TC-treated plates (Greiner Bio One) using a multidrop dispenser and incubated at 37 degrees C, 5% CO2, under a humidified atmosphere for 5 hours. Twenty-three nanoliters of compounds and controls (neutral control DMSO or positive control bortezomib at final concentration of 2.3 µM) were subsequently transferred by Kalypsys pintool. For primary screens, the MIPE collection was tested at 11-point dilutions (final concentrations range from 0.78 nM to 46 µM) and the NPC collection at 8-point dilutions (final concentrations range from 0.59 nM to 46 µM). Compounds tested in follow-up screens were assayed at 11-point dilutions. Cells were incubated for 48 hours, followed by addition of 3 µL of CellTiter-Glo (Promega). After a 15 min incubation at room temperature, samples were analyzed for luminescence intensity using a ViewLux High-throughput CCD imager equipped with clear filters.
Potency is read from the fitted curve at half-maximal effect.

SMILES	Potency
CNC(=O)c1ccc(Nc2cc(Nc3ccccc3S(=O)(=O)C(C)C)c3cc[nH]c3n2)nc1	13.1 µM (active)
CO[C@@H]1[C@@H](O)[C@H](O)[C@@H](n2c3c(Cl)cccc3c3c4c(c5c6cccc(Cl)c6[nH]c5c32)C(=O)NC4=O)O[C@@H]1CO	inactive
O=C(NCc1ccccc1)[C@H](Cc1ccccc1)NC(=O)[C@@H]1O[C@@H]1C(=O)NCCc1ccc(O)cc1	inactive
CC[C@]12C=CCN3CC[C@@]4(c5cc([C@@]6(C(=O)OC)C[C@H]7C[C@@H](C(C)(F)F)CN(Cc8c6[nH]c6ccccc86)C7)c(OC)cc5N(C)[C@H]4[C@@](O)(C(=O)OC)[C@H]1OC(C)=O)[C@@H]32	inactive
C[N+](C)([O-])CCNc1ccc(NCC[N+](C)(C)[O-])c2c1C(=O)c1c(O)ccc(O)c1C2=O	inactive
C[C@@H](Oc1ccc2[nH]nc(C=Cc3cnn(CCO)c3)c2c1)c1c(Cl)cncc1Cl	13.1 µM (active)
CC(C)C[C@@H](C=O)NC(=O)[C@H](CC(C)C)NC(=O)[C@H](CC(C)C)NC(=O)OCc1ccccc1 (Cbz-Leu-Leu-Leu-aldehyde)	5.85 µM (active)
CCC[C@@H](C=O)NC(=O)[C@H](CC(C)C)NC(=O)[C@H](CC(C)C)NC(=O)OCc1ccccc1 (Cbz-Leu-Leu-[Nva]-aldehyde)	7.37 µM (active)
Cc1nc(NC(=O)N2CCC[C@@H]2C(N)=O)sc1-c1ccnc(C(C)(C)C(F)(F)F)c1	inactive
C=C1C(=CC=C2CCC[C@]3(C)[C@@H]([C@H](C)CCCC(C)(C)O)CC[C@@H]23)C[C@@H](O)C[C@@H]1O	inactive
COc1ccc(C=Cc2cc(OC)c(OC)c(OC)c2)cc1NC(=O)[C@H](N)CO	inactive
NS(=O)(=O)OC[C@@H]1C[C@@H](n2ccc3c(N[C@H]4CCc5ccccc54)ncnc32)C[C@H]1O	inactive
O=C(O)C[C@H](O)C[C@H](O)C=Cc1c(C2CC2)nc2ccccc2c1-c1ccc(F)cc1	inactive
COC(=O)C1C2CC3c4[nH]c5cc(OC)ccc5c4CCN3CC2CC(OC(=O)c2cc(OC)c(OC)c(OC)c2)C1OC (stereo not given)	inactive
CS[C@H]1SC[C@@H]2C(=O)N(C)[C@H](C(C)C)C(=O)OC[C@H](NC(=O)c3cnc4ccccc4n3)C(=O)N[C@H](C)C(=O)N(C)[C@@H]1C(=O)N(C)[C@H](C(C)C)C(=O)OC[C@H](NC(=O)c1cnc3ccccc3n1)C(=O)N[C@H](C)C(=O)N2C	inactive
COc1cc(OC)c(C=CS(=O)(=O)Cc2ccc(OC)c(NCC(=O)O)c2)c(OC)c1	inactive
C#CCC(Cc1cnc2nc(N)nc(N)c2n1)c1ccc(C(=O)N[C@@H](CCC(=O)O)C(=O)O)cc1 (stereo not given in full)	inactive
CC1(C)O[C@@H]2C[C@H]3[C@@H]4CCC5=CC(=O)C=C[C@]5(C)[C@@H]4[C@@H](O)C[C@]3(C)[C@]2(C(=O)CO)O1	inactive
CC(C=CC(=O)NO)=C[C@@H](C)C(=O)c1ccc(N(C)C)cc1	6.57 µM (active)
Cn1cc(-c2cnn3c(N)c(Br)c([C@H]4CCCNC4)nc23)cn1	inactive

SMILES	Potency
CC(C)(O)Cn1c(NC(=O)c2ccc(-c3cn[nH]c3)s2)nc2cc(CN3CCOCC3)ccc21	5.22 µM (active)
COc1cc2ncnc(Nc3cccc(Br)c3)c2cc1OC	inactive
CC(=O)N1CCN(c2ccc(OCc3nn(C)c(C)c3-c3cccc4c(CCCOc5cccc6ccccc56)c(C(=O)O)n(Cc5cccnc5)c34)cc2)CC1	inactive
CCc1cc(C(C)=NOCc2ccc(C3CCCCC3)c(C(F)(F)F)c2)ccc1CN1CC(C(=O)O)C1	inactive
Cc1c2oc3c(C)ccc(C(=O)NC4C(=O)NC(C(C)C)C(=O)N5CCCC5C(=O)N(C)CC(=O)N(C)C(C(C)C)C(=O)OC4C)c3nc-2c(C(=O)NC2C(=O)NC(C(C)C)C(=O)N3CCCC3C(=O)N(C)CC(=O)N(C)C(C(C)C)C(=O)OC2C)c(N)c1=O (stereo not given) (I: TVP[Sar][NMeV] / II: TVP[Sar][NMeV]; ester I:1-I:C, II:1-II:C; linker I:N-II:N via Actinocin(9to1); configuration not given here)	inactive
C[C@H]1[C@@H](OC(=O)CCC(=O)O)O[C@@H]2O[C@@]3(C)CC[C@@H]4[C@H](C)CC[C@@H]1[C@@]24OO3	inactive
O=S(=O)(O)CCSSCCS(=O)(=O)O	inactive
CC(=O)ON=C1C(c2c(O)[nH]c3cc(Br)ccc23)=Nc2ccccc21	inactive
CC(C(C)N1CC(=O)NC(=O)C1)N1CC(=O)NC(=O)C1 (stereo not given)	inactive
CCOC(=O)[C@@H](N)Cc1ccc(-c2cc(O[C@H](c3ccc(Cl)cc3-n3ccc(C)n3)C(F)(F)F)nc(N)n2)cc1	inactive
COc1ccc(C(C)=O)c(O)c1	inactive
Cn1cc(CNCC2CCN(c3ncc(C(=O)NO)cn3)CC2)c2ccccc21	1.31 µM (active)
O=C1NCCc2[nH]c(-c3ccncc3)cc21	inactive
COc1cc([C@@H]2c3cc4c(cc3[C@@H](O[C@@H]3O[C@@H]5CO[C@@H](c6cccs6)O[C@@H]5[C@H](O)[C@@H]3O)[C@H]3COC(=O)[C@H]23)OCO4)cc(OC)c1O	inactive
CCOC(=O)C1=C(C)NC(=S)NC1c1cccc(O)c1 (stereo not given)	inactive
C=Cc1c(C)c2cc3nc(cc4[nH]c(cc5nc(cc1[nH]2)C(C)=C5CCC(=O)O)c(CCC(=O)OC)c4C)[C@@]1(C)C3=CC=C(C(=O)OC)[C@H]1C(=O)OC	inactive
CC(=O)O[C@@]12CO[C@H]1C[C@H](O)[C@@]1(C)C(=O)[C@H](O)C3=C(C)[C@@H](OC(=O)C(O)[C@@H](NC(=O)OC(C)(C)C)c4ccccc4)C[C@@](O)([C@@H](OC(=O)c4ccccc4)[C@@H]21)C3(C)C (stereo not given in full)	inactive
O=C(NC1CC1)c1cccc(-c2ccc3c(NC(=O)C4CC4)n[nH]c3c2)c1	inactive
COc1ccc(Nc2cc(-c3cnc(N)nc3)nc(N3CCOCC3)n2)cn1	inactive
C[C@H](NCc1ccc2c(c1)nc(NC(=O)c1ccc(-c3cn[nH]c3)s1)n2CCc1ccccc1)C(C)(C)C	10.4 µM (active)
